Screens: PubChem, Broad Institute
PGC1a acetyl inh: PGC1a acetylation modulation, inhibitor mode; U2OS PGC1a acetylation, AlphaScreen anti-acetyl-lysine; with virally co-expressed GCN5 acetyltransferase; inhibition, % at 15.6 µM; actives 0.17% (n = 350,000);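 active = every replicate shows inhibition of at least 40%; inconclusive = mean inhibition at least 40% but some replicate below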
PAX8 reporter: lowers PAX8-driven luciferase in RMG-I cells | RMG-I TPO-luciferase reporter, SteadyGlo, 24 h | actives 1.2% (n = 360,000) | inhibition, % at 12.6 µM;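 active = mean replicate inhibition at least 60% with every replicate also reaching 60%; inconclusive = only one of the two criteria is met; inactive = mean below 60% and not all replicates reaching 60%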;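 note: luciferase light reporting Pax8 driven TPO promoter activity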
EBV LMP1 NFkB: inhibitors of Epstein-Barr LMP1-induced NF-kappaB reporter; LMP1-induced NF-kappaB luciferase reporter cells, luminescence; inhibition, % at 12.5 µM; actives 0.69% (n = 350,000); in the data active = inhibition above about 41%; inconclusive = no clear call, values can overlap the other calls
EWS-Fli inh: blocks EWS/Fli oncoprotein-driven transcription; A673 NR0B1-luciferase reporter, viability-normalised; inhibition, % at 12.6 µM; actives 0.67% (n = 350,000); AID 651661;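 active = mean inhibition of at least 50% after viability correction, with every replicate also passing that limit; inconclusive = mean reaches 50% but only one of two replicates passes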;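 note: firefly luciferase signal divided by Alamar Blue viability fluorescence both relative to DMSO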
LGR2 inh: blocks bursicon-induced cAMP signaling via Drosophila LGR2; inhibition, % at 9.99 µM; HEK293 LGR2, CRE-luciferase, bursicon-stimulated, 4 h; actives 0.35% (n = 380,000);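 active = drop in luminescence signal, shown as inhibition above about 50% in the replicate tests, limit read from the data, passing the limit was not always enough; inconclusive = probably only some replicates passing the limit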;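 note: agonist challenge used bursicon conditioned medium at about half maximal strength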
MITF TRPM1 inh: reduces MITF-dependent TRPM1 promoter luciferase signal | SK-MEL-5 TRPM1 promoter luciferase, 24 h | inhibition, % at 12.5 µM | actives 0.83% (n = 330,000) | AID 488899;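 active = mean inhibition across replicates of 60% or more, whatever share of single replicates reaches that level; inconclusive = some that reach 60%, reason not given; inactive = mean inhibition across replicates below 60%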
Hits are given with their value; 0 = inactive; ? = inconclusive; - = no result shown; ! = not active in a repeat. Compounds with a hit are over-represented: about 2.2% of the library has one in this group of screens.

SMILES	PGC1a acetyl inh	PAX8 reporter	EBV LMP1 NFkB	EWS-Fli inh	LGR2 inh	MITF TRPM1 inh
N#CCc1ccc(NC(=O)/C=C/c2ccc([N+](=O)[O-])o2)cc1	0	-	0	-	-	100.0
O=C(NCCc1ccccc1)c1coc(=O)c(Br)c1	0	65	-	0	0	0
COc1ccc(S(=O)(=O)Nc2cccc3c2O[C@H](CN(C)S(=O)(=O)c2ccc(Cl)cc2)[C@@H](C)CN([C@@H](C)CO)C3=O)cc1	0	0	-	0	0	-
CS(=O)(=O)c1ccc(Sc2nc3ccccc3s2)c([N+](=O)[O-])c1	0	-	56	-	-	0
CC(=O)N1CCCCN2[C@H](CO)[C@H](c3ccc(-c4cccc(C(=O)N(C)C)c4)cc3)[C@H]2C1	0	0	-	0	0	-
O=C1c2ccccc2C(=O)c2c1cccc2-n1nnc2ccccc21	0	0	0	0	0	0
NC(=O)C1(N2CCCCC2)CCN(C(=O)c2ccc(-n3cnnn3)cc2)CC1	0	-	64.2	-	-	0
C[C@H](CO)N1C[C@H](C)[C@@H](CN(C)C(=O)Nc2cccc3ccccc23)Oc2ccc(N(C)C)cc2C1=O	0	0	-	0	0	-
CCCOC(c1ccccc1)(c1ccc(C(F)(F)F)cc1)C(Oc1nc(C)cc(C)n1)C(=O)O (configuration not stated)	0	0	42.8	0	0	0
COCCNC(=O)C[C@H]1C[C@H]2c3cc(NC(=O)Nc4ccc(C(F)(F)F)cc4)ccc3O[C@H]2[C@H](CO)O1	0	0	-	0	0	-
COc1ccc(/C(N)=N/OC(=O)N2CCOCC2)cc1	-	0	90.2	0	0	0
CN(C)c1nc(-c2ccccn2)nnc1-c1ccccc1	0	0	0	-	-	78.3
Cc1c(CCC(=O)O)c(=O)oc2cc3oc4c(c3cc12)CCCC4	0	0	0	57	0	0
COc1cc(C2c3cc4c(cc3CC3COC(=O)N32)OCO4)cc(OC)c1OC (configuration not stated)	0	72	0	?	0	0
Cc1nc(SCC(=O)N(C)C2(C#N)CCCCC2)c2ccccc2n1	0	62	0	0	0	0
COc1cc(SC)ccc1C(=O)Nc1ccc(Br)cn1	0	0	50.9	73.3	-	0
COc1ccc(S(=O)(=O)N(C)C[C@@H]2OCCCC[C@H](C)Oc3ccc(NS(=O)(=O)c4ccccc4)cc3C(=O)N([C@H](C)CO)C[C@H]2C)cc1	0	75.9	-	0	0	-
Cc1ccsc1/C=N/NC(=O)c1cc(-c2ccncc2)nc2ccccc12	-	69	0	0	0	0
CCCS(=O)(=O)N1CCCC(C(=O)NC2CCCC(C)C2C)C1 (configuration not stated)	-	-	60	-	-	0
O=C1NC(c2ccc(O)cc2)Nc2ccccc21 (configuration not stated)	-	0	0	0	0	0
c1ccc(-c2nnc(-c3ccccn3)c(-c3ccccn3)n2)nc1	0	0	-	0	0	-
Cc1ccc(S(=O)(=O)N(C)C[C@@H]2OCCCC[C@H](C)Oc3ccc(NS(=O)(=O)c4ccc(F)cc4)cc3C(=O)N([C@H](C)CO)C[C@H]2C)cc1	0	87	-	0	0	-
COc1ccc(S(=O)(=O)Nc2ccc3c(c2)C(=O)N(C)C[C@H](OC)[C@H](C)CN[C@@H](C)CO3)cc1	0	0	-	0	0	-
C=C1C(=O)OC2/C=C(/C)CC/C=C(/C)CCC12 (configuration not stated)	0	98	-	0	-	-
CNc1nc(NCc2ccccc2)c2sccc2n1	-	0	-	0	0	-
SMILES	PGC1a acetyl inh	PAX8 reporter	EBV LMP1 NFkB	EWS-Fli inh	LGR2 inh	MITF TRPM1 inh
C[C@@H]1CN([C@@H](C)CO)C(=O)c2cc(NC(=O)CCC(F)(F)F)ccc2O[C@@H](C)CCCCO[C@H]1CN(C)C(=O)CCC(F)(F)F	0	0	-	0	0	-
CC(C)(C)C(=O)NC(=S)NNC(=O)c1sc2ccccc2c1Cl	-	-	57	-	-	80
C=C1CCc2c([nH]c3ccc(OCC(C)C)cc23)C1=O	-	111	0	?	0	0
C=CCN(c1ccc(C(=O)Nc2ccc3c(c2)OCO3)cc1)S(C)(=O)=O	93	0	0	0	0	0
O=C(CCl)N(c1ccccc1)c1c[nH]c2ccccc12	0	-	?	-	-	85.5
COc1cc2c(c(OC)c1OC)C(c1ccc3c(c1)OCO3)CC(=O)O2 (configuration not stated)	0	0	0	0	0	0
CCOC(=O)N1C(=O)[C@](c2ccc(Cl)cc2)(C(C)C)N1C(=O)OCC	0	0	0	0	0	0
COc1ccc2c3c(n(C)c2c1)[C@@H](CO)N(C(=O)c1ccccn1)CC31CCN(C(=O)Cc2ccccc2)CC1	0	-	-	0	0	-
O=C(CCl)N=c1sccn1Cc1cccc2ccccc12	-	111	0	0	0	0
C[C@H]1CN([C@@H](C)CO)C(=O)Cc2cc(NC(=O)C3CC3)ccc2O[C@@H]1CN(C)Cc1ccc(-c2ccccc2)cc1	0	103	-	0	0	-
C#CCN(C[C@H]1[C@H](OC(=O)Nc2c(C)noc2C)[C@H](OC(=O)Nc2c(C)noc2C)C[C@@H](C(=O)OC)[C@H]1C(=O)OC)S(=O)(=O)c1ccc(C)cc1	0	97	0	0	0	-
C[C@H](CO)N1C[C@H](C)[C@H](CN(C)Cc2ccc(C(=O)Nc3ccccc3N)cc2)Oc2c(NC(=O)C3CC3)cccc2C1=O	0	-	-	0	0	-
CC1CCN(Cc2c(C(=O)N/N=C/c3cc(Br)ccc3O)nnn2-c2nonc2N)CC1	0	?	49.1	0	0	64.7
O=C(C[C@@H]1CC[C@@H]2[C@H](COC[C@H](O)CN2Cc2ccc3c(c2)OCO3)O1)Nc1ccc(-c2ccccc2)cc1	0	79.7	-	0	0	-
O=C(O)/C=C\C(=O)NCc1ccccc1	0	0	0	-	-	0
CCCC(=O)NC(c1ccccc1OC)c1ccc2cccnc2c1O (configuration not stated)	0	-	70.6	-	-	80.6
O=[N+]([O-])c1ccc(N/N=C/c2sc(N3CCOCC3)nc2-c2ccccc2)c(S(=O)(=O)Nc2ccccc2Cl)c1	-	0	0	-	?	65
O=C(C[C@@H]1C[C@H]2c3cc(NC(=O)Nc4ccc(C(F)(F)F)cc4)ccc3O[C@H]2[C@H](CO)O1)NC1CCCCC1	0	67	-	0	0	-
O=C(CSc1nc2[nH]c(=O)cc(O)c2s1)Nc1nncs1	0	0	0	0	0	0
O=C(N/N=C/c1ccsc1)c1cc(-c2cccs2)nc2ccccc12	0	133	0	0	0	0
COc1ccc(S(=O)(=O)N2CC(C(=O)O)Oc3ccccc32)cc1 (configuration not stated)	0	0	0	0	0	0
COc1cccc(S(=O)(=O)N(C)C[C@@H]2OCc3cnnn3CCCC(=O)N([C@H](C)CO)C[C@H]2C)c1	0	0	0	0	0	-
CN(C)c1cc[n+](CC(=O)Nc2ccc(Oc3ccccc3)cc2)cc1	0	89	0	0	0	0
Clc1ccccc1CN1CCSCC1	47.1	0	0	0	0	0
C[C@@H]1CN([C@H](C)CO)C(=O)c2cc(NS(=O)(=O)c3cccs3)ccc2O[C@@H]1CN(C)Cc1ccc2c(c1)OCO2	0	-	-	0	0	-
SMILES	PGC1a acetyl inh	PAX8 reporter	EBV LMP1 NFkB	EWS-Fli inh	LGR2 inh	MITF TRPM1 inh
O=C1CN(S(=O)(=O)Cc2ccccc2)C[C@H]2[C@H](c3ccc(C#CC4CC4)cc3)[C@H](CO)N12	0	0	-	0	0	-
C[C@@H](NC(=O)C[C@@H]1CC[C@H]2[C@@H](COC[C@H](O)CN2Cc2cc(F)ccc2F)O1)c1ccccc1	0	0	-	0	0	-
CCCNC(=O)Nc1ccc2c(c1)OC[C@@H](C)N(Cc1ccncc1)C[C@@H](C)[C@@H](OC)CN(C)C2=O	0	0	-	0	0	-
O=C(O)c1ccc(NC(=O)C(c2ccccc2)c2ccccc2)cc1	0	0	0	0	0	0
Cc1ccccc1-c1ccc(C2[C@@H]3CN(C(=O)Cc4ccccc4)C[C@H]2N3)cc1 (some centres not stated)	0	0	-	56!	0	-
CCCNC(=O)C[C@H]1CC[C@@H]2[C@@H](COc3ccc(NC(=O)c4cscn4)cc3C(=O)N2C)O1	0	0	-	0	0	-
